Assay in all cases: DAPPL (digital affinity profiling via proximity ligation, sequencing); 10 mM Tris-HCl pH 7.5, 50 mM NaCl, 1 mM DTT, 4% glycerol, room temperature, 30 min; GST-TFs on glutathione beads, 16-mer random dsDNA library, 0.1% formaldehyde crosslink after washing; high values mean tight binding
Holding throughout (details): protein: recombinant; tags: N-terminal GST; dsDNA, one strand shown

In one assay the target is T1, ERF (Homo sapiens, UniProt P50548 1-548).
T1 sequence: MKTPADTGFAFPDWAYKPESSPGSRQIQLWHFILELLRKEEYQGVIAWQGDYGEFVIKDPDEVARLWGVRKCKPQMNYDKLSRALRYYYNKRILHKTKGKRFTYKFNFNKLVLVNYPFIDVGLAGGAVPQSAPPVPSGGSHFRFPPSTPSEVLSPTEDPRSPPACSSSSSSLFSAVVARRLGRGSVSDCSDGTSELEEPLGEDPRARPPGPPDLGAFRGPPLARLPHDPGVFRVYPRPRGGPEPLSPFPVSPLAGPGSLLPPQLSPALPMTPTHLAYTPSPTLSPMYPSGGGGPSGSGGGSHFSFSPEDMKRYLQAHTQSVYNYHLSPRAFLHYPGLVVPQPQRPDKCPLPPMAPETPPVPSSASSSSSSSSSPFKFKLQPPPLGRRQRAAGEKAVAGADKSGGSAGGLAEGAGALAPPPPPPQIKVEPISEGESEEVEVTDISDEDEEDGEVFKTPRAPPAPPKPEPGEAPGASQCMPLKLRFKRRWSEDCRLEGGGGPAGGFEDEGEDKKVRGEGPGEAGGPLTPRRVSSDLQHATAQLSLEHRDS
Put shortly:
(§1)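 A tag-only sample was pooled with DNA-barcoded human transcription factors that had been expressed in yeast as GST fusions and captured on glutathione beads. The pools were incubated for 30 min at room temperature with 200 nmole of a random double-stranded 16-mer DNA library in Tris/NaCl/DTT/glycerol buffer, then washed, crosslinked with 0.1% formaldehyde, proximity-ligated (BsaI/T4 ligase, 1 h, 37 °C), PCR-amplified and sequenced on an Illumina NextSeq500. Binding signal is each hexamer's read frequency for a factor divided by its frequency for the tag-only sample.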

The next assay concerns the target T2, ETV3L (Homo sapiens, UniProt Q6ZN32 1-361).
T2 sequence: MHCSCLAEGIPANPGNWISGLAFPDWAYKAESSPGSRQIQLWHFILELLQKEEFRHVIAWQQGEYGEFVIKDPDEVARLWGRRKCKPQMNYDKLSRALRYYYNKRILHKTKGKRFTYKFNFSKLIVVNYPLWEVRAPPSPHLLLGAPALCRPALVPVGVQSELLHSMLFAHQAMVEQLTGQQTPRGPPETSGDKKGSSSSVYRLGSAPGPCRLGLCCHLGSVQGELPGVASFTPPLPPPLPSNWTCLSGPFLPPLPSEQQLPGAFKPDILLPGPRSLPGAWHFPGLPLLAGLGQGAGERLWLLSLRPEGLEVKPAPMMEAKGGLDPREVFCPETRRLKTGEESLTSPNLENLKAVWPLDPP
The method, boiled down: as §1

A further assay concerns the target T3, ETS2 (Homo sapiens, UniProt P15036 1-469).
T3 sequence: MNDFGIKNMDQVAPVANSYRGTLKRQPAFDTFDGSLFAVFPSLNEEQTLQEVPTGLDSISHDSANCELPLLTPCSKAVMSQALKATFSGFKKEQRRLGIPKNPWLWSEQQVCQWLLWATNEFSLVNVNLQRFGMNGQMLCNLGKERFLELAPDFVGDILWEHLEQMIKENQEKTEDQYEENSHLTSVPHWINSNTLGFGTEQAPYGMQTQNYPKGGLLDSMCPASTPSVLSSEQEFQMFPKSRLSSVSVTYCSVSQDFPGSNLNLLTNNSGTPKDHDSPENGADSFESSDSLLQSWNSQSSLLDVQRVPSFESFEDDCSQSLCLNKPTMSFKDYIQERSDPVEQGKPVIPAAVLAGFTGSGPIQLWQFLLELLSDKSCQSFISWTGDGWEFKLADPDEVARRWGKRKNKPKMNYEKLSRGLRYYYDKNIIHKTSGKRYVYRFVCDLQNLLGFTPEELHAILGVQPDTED
The method, boiled down:
as §1

A further assay addresses T4, SPDEF (Homo sapiens, UniProt O95238 1-335).
T4 sequence: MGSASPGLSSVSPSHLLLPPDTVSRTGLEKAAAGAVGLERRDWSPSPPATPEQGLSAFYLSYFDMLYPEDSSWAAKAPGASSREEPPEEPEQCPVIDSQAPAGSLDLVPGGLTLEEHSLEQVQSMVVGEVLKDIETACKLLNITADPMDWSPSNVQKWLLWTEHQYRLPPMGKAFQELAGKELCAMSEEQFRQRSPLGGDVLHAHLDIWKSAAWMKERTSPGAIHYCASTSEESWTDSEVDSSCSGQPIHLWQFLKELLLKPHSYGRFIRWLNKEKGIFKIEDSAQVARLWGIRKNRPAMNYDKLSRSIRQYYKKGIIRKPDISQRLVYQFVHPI
Put shortly: as §1

For a further assay, the target named is T5, ETV7 (Homo sapiens, UniProt Q9Y603 1-341).
T5 sequence: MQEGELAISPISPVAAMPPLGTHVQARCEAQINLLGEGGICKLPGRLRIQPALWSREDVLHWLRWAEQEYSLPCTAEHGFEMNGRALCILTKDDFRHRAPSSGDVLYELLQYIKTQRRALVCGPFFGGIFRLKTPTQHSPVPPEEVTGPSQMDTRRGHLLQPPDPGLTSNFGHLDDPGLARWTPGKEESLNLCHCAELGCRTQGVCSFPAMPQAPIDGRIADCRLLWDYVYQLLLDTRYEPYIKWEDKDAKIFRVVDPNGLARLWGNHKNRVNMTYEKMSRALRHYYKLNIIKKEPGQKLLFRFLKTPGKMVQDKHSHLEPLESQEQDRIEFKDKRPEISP
Put shortly: as §1

In the next assay the target is T6, ELF5 (Homo sapiens, UniProt Q9UKW6-2 1-255).
T6 sequence: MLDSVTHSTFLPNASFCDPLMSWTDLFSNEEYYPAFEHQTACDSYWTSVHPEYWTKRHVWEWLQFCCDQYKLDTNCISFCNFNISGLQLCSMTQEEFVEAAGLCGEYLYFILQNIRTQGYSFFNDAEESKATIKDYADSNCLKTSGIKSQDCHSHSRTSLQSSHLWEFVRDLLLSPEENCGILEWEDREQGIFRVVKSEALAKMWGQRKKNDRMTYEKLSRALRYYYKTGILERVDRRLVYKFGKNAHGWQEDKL
The method, boiled down:
as §1

A further assay concerns the target T7, ETV3 (Homo sapiens, UniProt P41162-2 1-143).
T7 sequence: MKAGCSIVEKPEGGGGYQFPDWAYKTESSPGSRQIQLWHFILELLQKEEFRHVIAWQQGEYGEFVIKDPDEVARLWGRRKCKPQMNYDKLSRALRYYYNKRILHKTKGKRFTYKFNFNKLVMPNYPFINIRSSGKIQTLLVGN
The method, boiled down: as §1

In a further assay the target is ETV6 (Homo sapiens, UniProt P41212 1-452). The method, boiled down: as §1
Sequence of ETV6 (P41212 whole entry): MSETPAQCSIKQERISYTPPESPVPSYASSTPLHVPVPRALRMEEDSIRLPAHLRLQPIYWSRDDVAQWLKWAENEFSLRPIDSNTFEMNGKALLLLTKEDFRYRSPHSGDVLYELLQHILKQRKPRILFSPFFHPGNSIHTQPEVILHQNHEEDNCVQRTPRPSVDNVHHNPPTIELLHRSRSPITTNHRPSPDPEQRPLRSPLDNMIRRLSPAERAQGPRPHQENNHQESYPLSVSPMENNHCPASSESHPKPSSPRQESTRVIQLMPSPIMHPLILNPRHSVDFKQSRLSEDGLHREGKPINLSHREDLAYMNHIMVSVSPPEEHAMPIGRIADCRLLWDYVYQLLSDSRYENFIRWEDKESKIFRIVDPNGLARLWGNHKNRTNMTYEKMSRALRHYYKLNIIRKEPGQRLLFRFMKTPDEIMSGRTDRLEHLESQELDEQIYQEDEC

As to TGTCCA, the binding signal in the assay with ERF is 1.09 fold enrichment (6-mer frequency, TF over GST control); in the assay with ETV3L it was 1.2 fold enrichment (6-mer frequency, TF over GST control); with ETS2, 1.14 fold enrichment (6-mer frequency, TF over GST control); in the assay with SPDEF, 1.13 fold enrichment (6-mer frequency, TF over GST control); with ETV7 it was 1.18 fold enrichment (6-mer frequency, TF over GST control); with ELF5, 1.05 fold enrichment (6-mer frequency, TF over GST control). The binding signal is 1.13 fold enrichment (6-mer frequency, TF over GST control) in the assay with ETV3 and 1.12 fold enrichment (6-mer frequency, TF over GST control) in the assay with ETV6.

TAGGGT: the binding signal with ERF was 1.15 fold enrichment (6-mer frequency, TF over GST control); with ETV3L, 1.03 fold enrichment (6-mer frequency, TF over GST control); with ETS2, 1.02 fold enrichment (6-mer frequency, TF over GST control); with SPDEF, 1.12 fold enrichment (6-mer frequency, TF over GST control); with ETV7, 1.11 fold enrichment (6-mer frequency, TF over GST control); with ELF5, 1.06 fold enrichment (6-mer frequency, TF over GST control). For the same sequence, the binding signal with ETV6 is 1.04 fold enrichment (6-mer frequency, TF over GST control).

In the case of TTAGCG, the binding signal in the assay with ERF was 1.05 fold enrichment (6-mer frequency, TF over GST control); with ETV3L it was 1.06 fold enrichment (6-mer frequency, TF over GST control); in the assay with ETS2, 1.06 fold enrichment (6-mer frequency, TF over GST control); with SPDEF it was 1.04 fold enrichment (6-mer frequency, TF over GST control); with ETV7, 1.11 fold enrichment (6-mer frequency, TF over GST control); with ELF5, 1.02 fold enrichment (6-mer frequency, TF over GST control). In addition, the binding signal in the assay with ETV3 was 1.03 fold enrichment (6-mer frequency, TF over GST control); with ETV6, 1.04 fold enrichment (6-mer frequency, TF over GST control).

For the sequence CCCACA, the binding signal was 1.12 fold enrichment (6-mer frequency, TF over GST control) with ERF; 1.1 fold enrichment (6-mer frequency, TF over GST control) in the assay with ETV3L; 1.13 fold enrichment (6-mer frequency, TF over GST control) with ETS2; 1.22 fold enrichment (6-mer frequency, TF over GST control) with SPDEF; 1.05 fold enrichment (6-mer frequency, TF over GST control) with ETV7; 1.13 fold enrichment (6-mer frequency, TF over GST control) in the assay with ELF5. The binding signal was 1.1 fold enrichment (6-mer frequency, TF over GST control) in the assay with ETV3 and 1.14 fold enrichment (6-mer frequency, TF over GST control) in the assay with ETV6.

Consider TGTCTG, for which the binding signal with ERF was 1.09 fold enrichment (6-mer frequency, TF over GST control); with ETV3L, 1.05 fold enrichment (6-mer frequency, TF over GST control); with ETS2 it was 1.09 fold enrichment (6-mer frequency, TF over GST control); with SPDEF, 1.15 fold enrichment (6-mer frequency, TF over GST control); with ETV7 it was 1.02 fold enrichment (6-mer frequency, TF over GST control); with ELF5 it was 1.15 fold enrichment (6-mer frequency, TF over GST control). The binding signal in the assay with ETV6 was 1.12 fold enrichment (6-mer frequency, TF over GST control).

For the sequence GAATTC, the binding signal with ERF was 1.38 fold enrichment (6-mer frequency, TF over GST control); in the assay with ETV3L, 1.41 fold enrichment (6-mer frequency, TF over GST control); with ETS2 it was 1.33 fold enrichment (6-mer frequency, TF over GST control); with SPDEF, 1.33 fold enrichment (6-mer frequency, TF over GST control); with ETV7, 1.32 fold enrichment (6-mer frequency, TF over GST control); in the assay with ELF5, 1.32 fold enrichment (6-mer frequency, TF over GST control). The binding signal with ETV3 is 1.35 fold enrichment (6-mer frequency, TF over GST control); with ETV6, 1.2 fold enrichment (6-mer frequency, TF over GST control).

ATCCCA: the binding signal with ERF was 1.21 fold enrichment (6-mer frequency, TF over GST control); in the assay with ETV3L it was 1.1 fold enrichment (6-mer frequency, TF over GST control); with ETS2, 1.03 fold enrichment (6-mer frequency, TF over GST control); in the assay with SPDEF, 1.1 fold enrichment (6-mer frequency, TF over GST control); in the assay with ETV7, 1.2 fold enrichment (6-mer frequency, TF over GST control); in the assay with ELF5 it was 1.17 fold enrichment (6-mer frequency, TF over GST control). Moreover, the binding signal with ETV6 is 1.12 fold enrichment (6-mer frequency, TF over GST control).
